The target in assay [1] is Thyrotropin-releasing hormone receptor (Homo sapiens) (UniProt P34981). Nature of the assay: qHTS assay to identify small molecule agonists of the thyrotropin-releasing hormone receptor (TRHR) signaling pathway (AID 1346891; calls by dose curve; note: series mostly up to about 58 µM). The essentials:
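HEK293 cells expressing TRHR plated 18 h at 37 C/5% CO2, calcium dye-loaded 2 h at 37 C, then compound added (agonist mode); kinetic calcium fluorescence read 3 min at 1 s intervals; 15 concentrations in triplicate.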

Assay [2] can be described thus: Human pregnane X receptor (PXR) small molecule agonists, qHTS cell viability counter screen (AID 1346977). Note: nearly all actives have a fitted effect of over 50% in size. Note: potency is the fitted concentration of half-maximal effect. In a few lines:
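PXR-Luc HepG2 cells (2,000/well, 5% charcoal-stripped FBS) preincubated 5 hr, then exposed to compounds 24 hr at 37 C. Viability read in the same wells by CellTiter-Fluor fluorescence, reagent added at 23 hr, 1 hr incubation.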
On the technique in general: Quantitative high-throughput screening tests each substance at several concentrations.

Assay [3] is described as follows: Caspase-3/7 induction in HepG2 cells by small molecules, qHTS assay (AID 1346978). Note: nearly all actives have a fitted effect of over 15% in size. Note: potency is the fitted concentration of half-maximal effect. The essentials: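 Caspase-3/7 induction was measured by Caspase-Glo 3/7 luminescence (30 min, room temperature) after a 17 hr compound exposure of wild-type HepG2 cells seeded at 2,000 per well and pre-incubated 5 hr.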
Assay [4] is described as follows: Caspase-3/7 induction in CHO-K1 cells by small molecules, qHTS cell viability counter screen (AID 1346979). Note: nearly all actives have a fitted effect of over 35% in size. Note: potency is the fitted concentration of half-maximal effect. In a few lines: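 Wild-type CHO-K1 cells (1,500/well) treated with compound after 5 h plating; after 16 h at 37C, viability read as CellTiter-Fluor fluorescence following 1 h reagent incubation, in the same wells as the caspase read.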
Assay [5] in a line: Caspase-3/7 induction in CHO-K1 cells by small molecules, qHTS assay (AID 1346980). Note: nearly all actives have a fitted effect of over 15% in size. In a few lines: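 Luminescent Caspase-Glo 3/7 read (30min, room temperature) quantified apoptosis induction. Cells were wild-type CHO-K1, treated with compound for 17hr at 37 C and 5% CO2.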
Assay [6] is described as follows: Caspase-3/7 induction in HepG2 cells by small molecules, qHTS cell viability counter screen (AID 1346981). Note: nearly all actives have a fitted effect of over 30% in size. Note: potency is the fitted concentration of half-maximal effect. In a few lines: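 Multiplexed with the caspase-3/7 assay: HepG2 cells, 16 hr compound treatment, CellTiter-Fluor viability detection by fluorescence.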
The target in assay [7] is Nuclear receptor subfamily 1 group I member 2 (Homo sapiens) (UniProt O75469). Nature of the assay: Human pregnane X receptor (PXR) small molecule agonists, qHTS assay (AID 1346982). Note: nearly all actives have a fitted effect of over 35% in size. Note: potency is the fitted concentration of half-maximal effect. The essentials: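 We seeded PXR-Luc HepG2 cells in assay medium containing 5% charcoal-stripped FBS, added compounds 5 hr later, incubated 24 hr, and read luminescence with ONE-Glo reagent.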

Assay [8] has as its target Cytochrome P450 2D6 (Homo sapiens) (UniProt P10635). Nature of the assay: Cytochrome P450 Family 2 Subfamily D Member 6 (CYP2D6) small molecule antagonists: luciferase reporter qHTS assay (AID 1671196). Note: nearly all actives have a fitted effect of over 50% in size. Note: potency is the fitted concentration of half-maximal effect. The essentials: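 Luminescence (RLU), read 20 min after detection reagent, indicated CYP2D6 conversion of proluciferin to luciferin during a 1 h NADPH-dependent reaction at room temperature.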
For orientation: Reporter assays use an easily measured gene product as a stand-in for the process of interest.

In assay [9] the target is Cytochrome P450 2C19 (Homo sapiens) (UniProt P33261). Nature of the assay: Cytochrome P450 Family 2 Subfamily C Member 19 (CYP2C19) small molecule antagonists: luciferase reporter qHTS assay (AID 1671197). Note: nearly all actives have a fitted effect of over 65% in size. Note: potency is the fitted concentration of half-maximal effect. In a few lines: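 First, compounds are pinned into enzyme-substrate mix and held 10 min at room temperature. Second, NADPH regeneration solution is added and plates incubate 1 h at 37C. Third, detection reagent is added and luminescence read after 20 min.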

Assay [10] has as its target Cytochrome P450 2C9 (Homo sapiens) (UniProt P11712). Nature of the assay: Cytochrome P450 Family 2 Subfamily C Member 9 (CYP2C9) small molecule antagonists: luciferase reporter qHTS assay (AID 1671198). Note: nearly all actives have a fitted effect of over 50% in size. Note: potency is the fitted concentration of half-maximal effect. The essentials: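 Enzyme-substrate mix preincubated with compound 10 min at room temperature; reaction started with NADPH regeneration solution, 1 h 37C. Luminescent luciferin product read after 20 min detection reagent.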

Assay [11] deals with Voltage-gated inwardly rectifying potassium channel KCNH2 (Homo sapiens) (UniProt Q12809). Nature of the assay: Human Ether-a-go-go-Related Gene (hERG) channel small molecule antagonists: fluorescence cell-based qHTS assay (AID 1671200). Note: nearly all actives have a fitted effect of over 50% in size. Note: potency is the fitted concentration of half-maximal effect. In a few lines:
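hERG-U2OS cells plated overnight at 37 C, loaded with FluxOR II dye 1 h at RT in dark; after 10 min, thallium stimulus added. Fluorescence (480/540 nm) read kinetically for 2 min at 1 s intervals.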
(The hERG channel carries a current that helps repolarise heart muscle cells.)

The target in assay [12] is Cytochrome P450 3A4 (Homo sapiens) (UniProt P08684). Nature of the assay: Cytochrome P450 Family 3 Subfamily A Member 4 (CYP3A4) small molecule antagonists: luciferase reporter qHTS assay (AID 1671201). Note: nearly all actives have a fitted effect of over 50% in size. Note: potency is the fitted concentration of half-maximal effect. In a few lines:
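P450-Glo CYP3A4 luminescent assay: compounds preincubated 10 min at room temperature with enzyme and proluciferin substrate, NADPH regeneration added, 1 h room-temperature reaction, stopped with luciferin detection reagent; luminescence read after 20 min. Ketoconazole positive control.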

Assay [13] deals with Cytochrome P450 1A2 (Homo sapiens) (UniProt P05177). Nature of the assay: Cytochrome P450 Family 1 Subfamily A Member 2 (CYP1A2) small molecule antagonists: luciferase reporter qHTS assay (AID 1671199). Note: nearly all actives have a fitted effect of over 50% in size. Note: potency is the fitted concentration of half-maximal effect. In a few lines:
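CYP1A2 turnover of a luminogenic substrate was quantified after 1 h with NADPH regeneration at room temperature. Furafylline served as positive control.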

Assay [14] concerns the target Nuclear receptor subfamily 1 group I member 2 (Rattus norvegicus) (UniProt Q9R1A7). Nature of the assay: Rat pregnane X receptor (rPXR) activation by small molecules, qHTS assay (AID 1346983). Note: nearly all actives have a fitted effect of over 20% in size. Particulars: rPXR luciferase reporter cells, One-Glo luminescence, 24 h; max activation: stronger effect = higher value. In a few lines: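 Luminescent readout (One-Glo luciferase, 30 min room temperature) followed 24 hr compound treatment at 37 C of rPXR cells plated 2,000 per well and preincubated 5hr; qHTS format with compounds delivered in DMSO.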

In assay [15] the target is Nuclear receptor subfamily 1 group I member 2 (Homo sapiens) (UniProt O75469). Nature of the assay: CYP3A4 induction through human pregnane X receptor (PXR) by small molecules, qHTS assay (AID 1346984). Note: nearly all actives have a fitted effect of over 40% in size. The essentials:
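qHTS, concentration-response format: HepG2 DPX-2 line, PXR/CYP3A4-luc. Exposure 24 h, 37C. Substrate Luciferin-IPA 3uM final, 3 h. Detection One-Glo, 30 min RT.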

Assay [16] has the same target. Nature of the assay: Human pregnane X receptor (PXR) activation by small molecules, qHTS assay (AID 1346985). Note: nearly all actives have a fitted effect of over 40% in size. In a few lines: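 DPX-2 cells (HepG2 co-transfected with a PXR response element and a CYP3A4-promoter luciferase construct) were seeded at 2,000 per well, rested 5 hr at 37C, then exposed to DMSO-dissolved compounds for 24 hr. Activation was read as luciferase luminescence.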

Several values for one entry are separate records, joined by “and”; a condition that tells them apart may be missing. Identical values can stand only once. Records with an inconclusive call do not appear. The source holds several records for some structures; these can differ, active in one and inactive in another. Activity calls are given as the source filed them. Unless noted, calls come from the whole dose curve; as a rule, active = well fitted curve in the direction sought with a large enough effect in the repeat runs; inconclusive = weak or mixed curves; inactive = no such curve, though single readings can be large; an effect the other way counts as inactive or inconclusive.
% is set by controls: 0 for no effect and ±100 for the full control effect.

Cytochrome P450 3A4 (Homo sapiens), sequence (P08684 whole entry, looked up): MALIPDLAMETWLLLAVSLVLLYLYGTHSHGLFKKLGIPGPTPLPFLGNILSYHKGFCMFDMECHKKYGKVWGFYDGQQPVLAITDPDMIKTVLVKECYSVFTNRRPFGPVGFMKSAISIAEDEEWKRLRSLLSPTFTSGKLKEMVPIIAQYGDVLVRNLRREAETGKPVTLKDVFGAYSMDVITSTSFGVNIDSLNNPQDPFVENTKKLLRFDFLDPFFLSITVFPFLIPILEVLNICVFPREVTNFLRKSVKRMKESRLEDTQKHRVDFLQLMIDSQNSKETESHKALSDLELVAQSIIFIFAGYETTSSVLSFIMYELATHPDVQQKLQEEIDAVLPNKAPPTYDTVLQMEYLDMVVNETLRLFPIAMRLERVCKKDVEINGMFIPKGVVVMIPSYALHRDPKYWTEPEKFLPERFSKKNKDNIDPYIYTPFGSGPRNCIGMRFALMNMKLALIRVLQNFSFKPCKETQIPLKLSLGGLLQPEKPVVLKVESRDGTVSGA
Cytochrome P450 1A2 (Homo sapiens), sequence (P05177 whole entry, looked up): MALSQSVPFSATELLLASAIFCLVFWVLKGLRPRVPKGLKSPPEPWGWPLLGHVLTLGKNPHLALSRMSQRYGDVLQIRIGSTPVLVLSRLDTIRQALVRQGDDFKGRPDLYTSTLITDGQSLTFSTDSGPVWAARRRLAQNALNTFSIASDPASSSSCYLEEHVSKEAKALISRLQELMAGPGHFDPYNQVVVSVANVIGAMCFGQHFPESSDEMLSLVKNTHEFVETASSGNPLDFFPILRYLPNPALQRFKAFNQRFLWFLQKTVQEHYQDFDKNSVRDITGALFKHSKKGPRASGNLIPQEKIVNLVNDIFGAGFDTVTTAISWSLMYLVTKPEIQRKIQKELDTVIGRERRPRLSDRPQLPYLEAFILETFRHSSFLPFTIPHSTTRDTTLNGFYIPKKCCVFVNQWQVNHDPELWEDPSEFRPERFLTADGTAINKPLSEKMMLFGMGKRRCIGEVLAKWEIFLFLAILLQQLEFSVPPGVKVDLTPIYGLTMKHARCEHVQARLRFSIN
Nuclear receptor subfamily 1 group I member 2 (Homo sapiens), sequence (O75469 whole entry, looked up): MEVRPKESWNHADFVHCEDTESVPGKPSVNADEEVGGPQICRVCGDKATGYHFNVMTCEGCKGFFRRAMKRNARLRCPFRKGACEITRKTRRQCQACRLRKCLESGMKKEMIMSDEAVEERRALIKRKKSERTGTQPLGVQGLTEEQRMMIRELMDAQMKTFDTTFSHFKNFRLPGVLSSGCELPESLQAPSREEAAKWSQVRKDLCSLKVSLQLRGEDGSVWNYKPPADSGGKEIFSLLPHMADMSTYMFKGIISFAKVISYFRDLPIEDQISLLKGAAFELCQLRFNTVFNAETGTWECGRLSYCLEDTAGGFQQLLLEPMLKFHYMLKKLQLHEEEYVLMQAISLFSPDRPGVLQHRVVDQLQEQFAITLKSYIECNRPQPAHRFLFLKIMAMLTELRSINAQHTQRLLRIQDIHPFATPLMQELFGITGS
Thyrotropin-releasing hormone receptor (Homo sapiens), sequence (P34981 whole entry, looked up): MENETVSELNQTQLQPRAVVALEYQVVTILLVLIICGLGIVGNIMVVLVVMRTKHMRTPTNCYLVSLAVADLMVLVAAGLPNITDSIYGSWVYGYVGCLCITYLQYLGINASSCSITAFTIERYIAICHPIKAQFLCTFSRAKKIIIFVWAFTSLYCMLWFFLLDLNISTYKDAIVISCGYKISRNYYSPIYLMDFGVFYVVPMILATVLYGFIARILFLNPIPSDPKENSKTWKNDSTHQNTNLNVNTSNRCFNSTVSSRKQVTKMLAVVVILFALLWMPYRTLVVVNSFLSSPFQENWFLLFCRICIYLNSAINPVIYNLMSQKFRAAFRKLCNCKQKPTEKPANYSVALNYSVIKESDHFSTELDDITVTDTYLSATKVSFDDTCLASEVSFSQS
Cytochrome P450 2C19 (Homo sapiens), sequence (P33261 whole entry, looked up): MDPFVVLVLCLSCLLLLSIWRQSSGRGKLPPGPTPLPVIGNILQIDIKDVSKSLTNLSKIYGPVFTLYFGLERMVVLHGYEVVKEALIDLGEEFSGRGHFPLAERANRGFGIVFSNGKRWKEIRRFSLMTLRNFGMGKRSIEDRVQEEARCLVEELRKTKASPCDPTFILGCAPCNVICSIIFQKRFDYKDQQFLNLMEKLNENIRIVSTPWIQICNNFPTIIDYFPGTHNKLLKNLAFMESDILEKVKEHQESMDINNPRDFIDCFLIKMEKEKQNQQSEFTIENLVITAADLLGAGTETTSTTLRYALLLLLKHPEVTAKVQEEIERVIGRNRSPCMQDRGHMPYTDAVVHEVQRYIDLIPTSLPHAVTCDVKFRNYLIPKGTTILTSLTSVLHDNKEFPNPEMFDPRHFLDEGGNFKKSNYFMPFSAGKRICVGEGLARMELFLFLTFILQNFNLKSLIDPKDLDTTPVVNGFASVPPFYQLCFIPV
Voltage-gated inwardly rectifying potassium channel KCNH2 (Homo sapiens), sequence (Q12809 whole entry, looked up): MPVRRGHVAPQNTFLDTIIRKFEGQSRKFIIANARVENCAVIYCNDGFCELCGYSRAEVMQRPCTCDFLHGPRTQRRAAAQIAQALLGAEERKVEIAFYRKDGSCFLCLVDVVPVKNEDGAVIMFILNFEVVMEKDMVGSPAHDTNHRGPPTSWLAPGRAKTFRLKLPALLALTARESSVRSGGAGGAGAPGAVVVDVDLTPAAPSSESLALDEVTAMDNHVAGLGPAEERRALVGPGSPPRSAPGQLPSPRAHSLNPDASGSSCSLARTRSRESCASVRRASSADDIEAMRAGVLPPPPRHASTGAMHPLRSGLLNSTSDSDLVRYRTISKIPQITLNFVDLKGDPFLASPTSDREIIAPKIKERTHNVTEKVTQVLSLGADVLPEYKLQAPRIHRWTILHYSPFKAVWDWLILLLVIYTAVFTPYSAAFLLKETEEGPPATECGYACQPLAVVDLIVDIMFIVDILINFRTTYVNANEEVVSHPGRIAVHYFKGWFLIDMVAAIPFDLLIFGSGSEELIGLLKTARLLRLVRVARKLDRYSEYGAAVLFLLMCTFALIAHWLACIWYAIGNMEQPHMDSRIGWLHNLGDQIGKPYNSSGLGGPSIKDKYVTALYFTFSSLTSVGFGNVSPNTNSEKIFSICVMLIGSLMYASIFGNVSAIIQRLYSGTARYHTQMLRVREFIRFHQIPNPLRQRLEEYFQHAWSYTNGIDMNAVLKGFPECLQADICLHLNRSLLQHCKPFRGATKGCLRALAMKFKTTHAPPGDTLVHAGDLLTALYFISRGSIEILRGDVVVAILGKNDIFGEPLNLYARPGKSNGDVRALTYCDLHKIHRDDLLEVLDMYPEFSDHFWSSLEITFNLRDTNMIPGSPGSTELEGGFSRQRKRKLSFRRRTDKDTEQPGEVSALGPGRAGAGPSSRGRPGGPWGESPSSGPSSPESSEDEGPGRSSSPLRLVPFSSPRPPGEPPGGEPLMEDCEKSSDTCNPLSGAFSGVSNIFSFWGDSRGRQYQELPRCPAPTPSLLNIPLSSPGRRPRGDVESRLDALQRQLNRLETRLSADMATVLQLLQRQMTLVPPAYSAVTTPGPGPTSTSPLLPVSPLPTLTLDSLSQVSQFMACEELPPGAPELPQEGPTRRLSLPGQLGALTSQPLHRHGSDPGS
Cytochrome P450 2C9 (Homo sapiens), sequence (P11712 whole entry, looked up): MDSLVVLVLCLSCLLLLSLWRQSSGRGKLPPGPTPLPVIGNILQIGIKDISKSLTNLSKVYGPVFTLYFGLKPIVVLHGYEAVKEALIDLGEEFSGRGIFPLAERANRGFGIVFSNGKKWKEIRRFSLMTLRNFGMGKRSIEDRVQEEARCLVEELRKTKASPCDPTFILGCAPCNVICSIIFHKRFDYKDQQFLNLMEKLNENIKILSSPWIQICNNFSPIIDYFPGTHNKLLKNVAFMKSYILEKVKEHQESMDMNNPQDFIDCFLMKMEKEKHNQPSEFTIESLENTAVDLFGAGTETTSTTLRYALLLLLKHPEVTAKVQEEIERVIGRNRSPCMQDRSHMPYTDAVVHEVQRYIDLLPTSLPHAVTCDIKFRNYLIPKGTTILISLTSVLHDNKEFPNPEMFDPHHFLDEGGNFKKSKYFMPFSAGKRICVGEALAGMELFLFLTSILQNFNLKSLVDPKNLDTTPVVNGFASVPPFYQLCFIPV
Cytochrome P450 2D6 (Homo sapiens), sequence (P10635 whole entry, looked up): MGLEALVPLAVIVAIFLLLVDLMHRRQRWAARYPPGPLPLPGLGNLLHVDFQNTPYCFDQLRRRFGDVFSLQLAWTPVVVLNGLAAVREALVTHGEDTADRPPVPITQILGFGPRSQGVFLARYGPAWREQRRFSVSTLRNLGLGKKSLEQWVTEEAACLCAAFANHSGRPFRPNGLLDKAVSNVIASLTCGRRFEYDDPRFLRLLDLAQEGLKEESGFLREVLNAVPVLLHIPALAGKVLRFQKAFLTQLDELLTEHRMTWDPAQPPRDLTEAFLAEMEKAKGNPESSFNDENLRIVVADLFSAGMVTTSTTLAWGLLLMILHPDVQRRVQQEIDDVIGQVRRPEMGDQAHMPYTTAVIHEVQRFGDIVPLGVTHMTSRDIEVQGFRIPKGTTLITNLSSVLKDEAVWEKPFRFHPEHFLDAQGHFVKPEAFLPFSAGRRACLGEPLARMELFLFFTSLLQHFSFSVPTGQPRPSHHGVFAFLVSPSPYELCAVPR
Nuclear receptor subfamily 1 group I member 2 (Rattus norvegicus), sequence (Q9R1A7 whole entry, looked up): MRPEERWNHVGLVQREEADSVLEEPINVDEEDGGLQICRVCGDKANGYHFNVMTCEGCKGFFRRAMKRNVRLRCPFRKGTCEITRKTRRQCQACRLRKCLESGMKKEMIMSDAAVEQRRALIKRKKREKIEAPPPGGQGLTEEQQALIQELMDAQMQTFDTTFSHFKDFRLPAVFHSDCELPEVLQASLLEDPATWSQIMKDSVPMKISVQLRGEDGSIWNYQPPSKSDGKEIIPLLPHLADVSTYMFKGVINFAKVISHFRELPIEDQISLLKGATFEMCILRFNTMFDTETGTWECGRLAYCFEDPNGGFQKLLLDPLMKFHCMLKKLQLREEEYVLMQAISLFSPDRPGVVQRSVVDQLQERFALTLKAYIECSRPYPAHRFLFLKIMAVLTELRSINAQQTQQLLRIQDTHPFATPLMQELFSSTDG

For the molecule `O=S(=O)(O)c1cc(S(=O)(=O)O)c2c(N=Nc3ccccc3)c(O)ccc2c1`, the Potency entry in assay [1], in assay [3], in assay [5], in [7], in [8] and in assay [10] was “inactive” each time. Also, the Potency result in assay [11] and in assay [12] was “inactive” in each case. Further, the Potency in assay [2] was 39.8 µM (active) and 54.5 µM (active); in [4], 54.7 µM (active) and 34.4 µM (active); in assay [6] it was 54.7 µM (active) and 54.5 µM (active); in [9], 71.3 µM (active) and inactive.
Take `CCCCOCCO`: the Potency result in assay [1], in [3], in assay [4], in assay [5], in assay [6] and in assay [7] was “inactive” each time. For the same molecule, the Potency entry in assay [8], in [9], in assay [10], in assay [11] and in assay [12] was “inactive” throughout.
For `O=S(=O)(Oc1ccc(Cl)cc1Cl)c1ccccc1`, the Potency entry in assay [2], in assay [3], in [4], in assay [5], in [6] and in [12] was “inactive” throughout. For the same molecule, the Potency was 49.4 µM (active) and 54.5 µM (active) in assay [7]; 64.4 µM (active) and 63.3 µM (active) in assay [8]; 811 nM (active) and 894 nM (active) in [9]; 40.6 µM (active) and 35.6 µM (active) in assay [10]; 2.28 µM (active) and 2.24 µM (active) in [13]; 49.8 µM (active) and 34.7 µM (active) in assay [11].
Take `OC[C@@H](O)[C@@H](O)[C@H](O)[C@@H](O)CO`: the Potency result in [2], in assay [3], in assay [4], in assay [5], in assay [6] and in assay [7] was “inactive” each time. The Potency entry in [8], in [9], in [10], in [11] and in assay [12] was “inactive” in each case.
As to `CC(C)(C)C(=O)C1C(=O)c2ccccc2C1=O`, the Potency entry in assay [3], in [5], in [8] and in [11] was “inactive” in each case. Also, the Potency in assay [4] is 27 µM (active) and 43.3 µM (active); in assay [6], 60.5 µM (active); in assay [7], 60.5 µM (active) and inactive; in assay [9], 35.3 µM (active) and inactive; in assay [10], 22.2 µM (active) and 25.2 µM (active); in [13], 31.4 µM (active). Besides, the Potency in assay [12] was 28 µM (active).
On to `CN(C)c1ccc(C(=N)c2ccc(N(C)C)cc2)cc1`, for which the Potency in [2] was 17.8 µM (active) and 23.4 µM (active); in assay [3], 2.4 µM (active) and inactive; in assay [4] it was 30.3 µM (active) and 18.6 µM (active); in [6], 42.7 µM (active) and 46.7 µM (active); in assay [7] it was 2.14 µM (active) and 14.8 µM (active); in assay [8], 125 nM (active) and 76.7 nM (active). Moreover, the Potency in assay [9] was 5.57 µM (active) and 15.3 µM (active); in assay [13], 17.6 µM (active) and 21.6 µM (active); in [11] it was 48.4 µM (active); in assay [12], 39.4 µM (active). The Potency entry in assay [5] and in [10] was “inactive” each time.
As for `O=C(Oc1ccccc1)c1ccc(O)cc1`, the Potency entry in assay [1], in assay [3], in assay [4], in assay [5], in [6] and in [7] was “inactive” throughout. Besides, the Potency entry in [8], in [11] and in [12] was “inactive” throughout. For the same molecule, the Potency is 40.2 µM (active) and 22.4 µM (active) in assay [9]; 11.3 µM (active) and 25.2 µM (active) in [10].
`Clc1cc(Cl)c(Cl)cc1Cl`: the Potency entry in assay [3], in assay [4], in assay [5], in assay [6], in assay [7] and in assay [8] was “inactive” each time. The Potency result in assay [9], in assay [10], in assay [11] and in assay [12] was “inactive” throughout.
Take `CC(=O)CCc1ccccc1`: the Potency entry in [3], in assay [4], in assay [5], in assay [6], in assay [7] and in [8] was “inactive” in each case. Moreover, the Potency entry in assay [10], in [13], in [11] and in assay [12] was “inactive” each time. In addition, in assay [9], the Potency is 81 µM (active) and inactive.
On to `CCCCC/C=C\C/C=C\CCCCCCCC(=O)OC`, for which the Potency result in assay [2], in assay [3], in assay [5], in assay [6] and in assay [11] was “inactive” each time. Further, the Potency entry in assay [4] is “inactive and 61.1 µM (active)”; in assay [7] it was 67.8 µM (active) and 61.1 µM (active); in [8], 35.6 µM (active); in assay [9], 55.8 µM (active) and 11.2 µM (active); in assay [10] it was 35.2 µM (active) and 7.96 µM (active); in assay [13] it was 35.6 µM (active). For the same molecule, the Potency entry in assay [12] was “inactive and 7.1 µM (active)”.
On to `CCC(=O)O`, for which the Potency entry in assay [2], in [3], in assay [4], in [5], in [6] and in assay [7] was “inactive” each time. For the same molecule, the Potency result in [8], in assay [9], in assay [10], in [13], in [11] and in assay [12] was “inactive” throughout.
Turning to `CCc1ccc(O)cc1`, the Potency entry in assay [2], in [3], in assay [4], in assay [5], in assay [6] and in assay [7] was “inactive” in each case. The Potency entry in assay [8], in assay [10], in assay [11] and in [12] was “inactive” each time. The Potency in assay [9] is 71.3 µM (active) and inactive.
On to `OC[C@@H](O)[C@H](O)[C@H](O)[C@@H](O)CO`, for which the Potency result in [3], in assay [4], in assay [5], in [6], in [7] and in [8] was “inactive” in each case. Further, the Potency result in assay [9], in assay [10], in [11] and in assay [12] was “inactive” in each case. Moreover, in assay [14], the max activation was -0.0445% (inactive) and -4.34% (inactive). Further, the result in assay [15] and in [16] was inactive.

The values are drawn from PubChem BioAssay (Tox21).
